# Experimental data as given in publication PMC7862700, “An all-to-all approach to the identification of sequence-specific readers for epigenetic DNA modifications on cytosine”.
# Key:
# Experiment in all cases: DAPPL (digital affinity profiling via proximity ligation, sequencing); 10 mM Tris-HCl pH 7.5, 50 mM NaCl, 1 mM DTT, 4% glycerol, room temperature, 30 min; GST-TFs on glutathione beads, 16-mer random dsDNA library, 0.1% formaldehyde crosslink after washing; high values mean tight binding
# Conditions in all cases: protein: recombinant; tags: N-terminal GST; dsDNA, one strand shown
# FLI1 = target: T1, FLI1 (Homo sapiens, UniProt Q01543 1-452)
# T1 sequence: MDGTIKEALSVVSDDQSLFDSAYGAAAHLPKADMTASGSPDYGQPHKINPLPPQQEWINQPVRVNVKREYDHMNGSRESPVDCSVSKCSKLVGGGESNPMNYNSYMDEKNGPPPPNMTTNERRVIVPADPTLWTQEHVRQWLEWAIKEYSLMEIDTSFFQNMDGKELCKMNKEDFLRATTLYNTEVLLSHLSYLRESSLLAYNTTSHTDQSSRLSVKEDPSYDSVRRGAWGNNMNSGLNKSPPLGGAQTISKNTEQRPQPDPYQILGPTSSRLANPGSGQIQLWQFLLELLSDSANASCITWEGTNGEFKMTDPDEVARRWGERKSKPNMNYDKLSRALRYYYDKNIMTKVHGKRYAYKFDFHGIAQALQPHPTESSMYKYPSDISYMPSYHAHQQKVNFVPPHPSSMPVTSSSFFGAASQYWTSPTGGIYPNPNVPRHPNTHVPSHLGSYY
# In short: (§1)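 After expression in yeast as GST fusions, human transcription factors were bound to glutathione beads, DNA-barcoded and mixed with a tag-only sample. The pools were incubated with 200 nmole of a 16-mer random double-stranded DNA library in Tris/NaCl/DTT/glycerol buffer (30 min, room temperature), washed and crosslinked with 0.1% formaldehyde. Proximity ligation with BsaI/T4 ligase ran for 1 h at 37 °C, before PCR amplification and sequencing on an Illumina NextSeq500. Binding signal is a hexamer's read frequency for a factor divided by its frequency for the tag-only sample.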
# ERG = target: T2, ERG (Homo sapiens, UniProt P11308 1-479)
# T2 sequence: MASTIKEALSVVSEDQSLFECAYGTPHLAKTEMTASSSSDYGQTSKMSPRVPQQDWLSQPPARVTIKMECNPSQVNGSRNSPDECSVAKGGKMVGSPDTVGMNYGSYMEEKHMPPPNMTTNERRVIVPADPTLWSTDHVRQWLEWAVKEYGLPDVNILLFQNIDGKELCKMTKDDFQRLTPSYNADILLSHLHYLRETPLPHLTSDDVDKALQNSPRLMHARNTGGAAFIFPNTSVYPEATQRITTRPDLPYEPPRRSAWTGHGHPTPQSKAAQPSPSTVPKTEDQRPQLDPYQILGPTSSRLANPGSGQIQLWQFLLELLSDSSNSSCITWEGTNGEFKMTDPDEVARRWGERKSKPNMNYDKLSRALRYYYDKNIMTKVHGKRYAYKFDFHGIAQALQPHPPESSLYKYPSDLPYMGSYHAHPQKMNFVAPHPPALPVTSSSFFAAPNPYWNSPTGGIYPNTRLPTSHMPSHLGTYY
# In short: as §1
# ELF1 = ELF1 (Homo sapiens, UniProt P32519 1-619)
# ELF1, sequence (P32519 whole entry): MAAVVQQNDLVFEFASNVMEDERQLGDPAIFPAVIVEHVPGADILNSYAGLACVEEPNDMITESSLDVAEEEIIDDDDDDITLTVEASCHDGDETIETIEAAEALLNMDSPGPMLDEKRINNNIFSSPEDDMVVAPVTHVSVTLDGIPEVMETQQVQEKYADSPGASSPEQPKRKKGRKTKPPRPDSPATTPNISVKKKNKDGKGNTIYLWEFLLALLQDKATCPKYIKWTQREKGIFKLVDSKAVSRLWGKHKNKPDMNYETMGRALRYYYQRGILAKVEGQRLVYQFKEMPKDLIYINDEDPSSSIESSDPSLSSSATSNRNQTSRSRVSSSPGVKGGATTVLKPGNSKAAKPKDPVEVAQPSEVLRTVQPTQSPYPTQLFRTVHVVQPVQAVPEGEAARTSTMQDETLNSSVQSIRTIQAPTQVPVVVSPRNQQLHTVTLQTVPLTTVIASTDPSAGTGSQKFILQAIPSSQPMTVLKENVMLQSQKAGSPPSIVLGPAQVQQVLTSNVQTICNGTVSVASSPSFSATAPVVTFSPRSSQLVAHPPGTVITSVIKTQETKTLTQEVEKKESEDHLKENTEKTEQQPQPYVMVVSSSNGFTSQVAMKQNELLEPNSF
# In short: as §1
# EHF = target: T3, EHF (Homo sapiens, UniProt Q9NZC4 1-300)
# T3 sequence: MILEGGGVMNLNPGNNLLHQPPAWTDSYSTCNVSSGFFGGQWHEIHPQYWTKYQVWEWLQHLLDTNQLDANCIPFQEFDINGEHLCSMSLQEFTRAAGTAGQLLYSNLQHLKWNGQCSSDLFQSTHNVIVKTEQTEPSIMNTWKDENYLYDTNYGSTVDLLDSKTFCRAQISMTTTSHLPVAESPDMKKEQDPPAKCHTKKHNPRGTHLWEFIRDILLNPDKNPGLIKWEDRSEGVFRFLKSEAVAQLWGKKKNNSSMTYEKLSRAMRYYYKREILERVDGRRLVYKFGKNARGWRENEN
# In short: as §1
# SPIB = SPIB (Homo sapiens, UniProt Q01892 1-262)
# SPIB, sequence (Q01892 whole entry): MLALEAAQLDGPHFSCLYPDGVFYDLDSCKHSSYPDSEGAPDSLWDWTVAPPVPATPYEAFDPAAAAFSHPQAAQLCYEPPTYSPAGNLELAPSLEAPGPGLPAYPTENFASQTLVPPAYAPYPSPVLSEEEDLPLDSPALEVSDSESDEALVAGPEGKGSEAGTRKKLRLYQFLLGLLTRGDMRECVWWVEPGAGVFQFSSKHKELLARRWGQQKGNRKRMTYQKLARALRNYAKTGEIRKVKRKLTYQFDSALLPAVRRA
# In short: as §1
# ETV5 = ETV5 (Homo sapiens, UniProt P41161 1-510)
# ETV5, sequence (P41161 whole entry): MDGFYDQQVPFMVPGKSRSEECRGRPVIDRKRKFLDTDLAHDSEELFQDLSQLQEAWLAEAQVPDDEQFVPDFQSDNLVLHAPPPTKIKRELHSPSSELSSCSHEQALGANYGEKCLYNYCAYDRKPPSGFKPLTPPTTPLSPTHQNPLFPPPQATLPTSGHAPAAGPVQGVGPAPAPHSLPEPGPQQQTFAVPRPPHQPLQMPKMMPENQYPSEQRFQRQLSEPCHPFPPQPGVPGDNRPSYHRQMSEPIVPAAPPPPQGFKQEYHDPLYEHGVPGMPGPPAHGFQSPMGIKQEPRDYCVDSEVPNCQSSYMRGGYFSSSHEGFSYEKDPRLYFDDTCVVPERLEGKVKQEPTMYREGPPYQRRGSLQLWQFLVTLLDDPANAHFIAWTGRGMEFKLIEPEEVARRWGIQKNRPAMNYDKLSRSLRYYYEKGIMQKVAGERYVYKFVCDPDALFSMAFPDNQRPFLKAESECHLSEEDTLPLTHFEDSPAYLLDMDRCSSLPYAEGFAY
# In short: as §1
# SPIC = target: T4, SPIC (Homo sapiens, UniProt Q8N5J4 1-248)
# T4 sequence: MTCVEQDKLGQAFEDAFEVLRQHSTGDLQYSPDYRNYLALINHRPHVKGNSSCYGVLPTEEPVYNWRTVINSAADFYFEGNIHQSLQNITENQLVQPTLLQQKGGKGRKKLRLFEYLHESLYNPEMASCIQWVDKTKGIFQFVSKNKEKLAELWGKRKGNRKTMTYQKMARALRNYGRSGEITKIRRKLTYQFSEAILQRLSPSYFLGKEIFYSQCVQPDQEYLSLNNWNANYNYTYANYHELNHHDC
# In short: as §1
# ELF4 = ELF4 (Homo sapiens, UniProt Q99607 1-663)
# ELF4, sequence (Q99607 whole entry): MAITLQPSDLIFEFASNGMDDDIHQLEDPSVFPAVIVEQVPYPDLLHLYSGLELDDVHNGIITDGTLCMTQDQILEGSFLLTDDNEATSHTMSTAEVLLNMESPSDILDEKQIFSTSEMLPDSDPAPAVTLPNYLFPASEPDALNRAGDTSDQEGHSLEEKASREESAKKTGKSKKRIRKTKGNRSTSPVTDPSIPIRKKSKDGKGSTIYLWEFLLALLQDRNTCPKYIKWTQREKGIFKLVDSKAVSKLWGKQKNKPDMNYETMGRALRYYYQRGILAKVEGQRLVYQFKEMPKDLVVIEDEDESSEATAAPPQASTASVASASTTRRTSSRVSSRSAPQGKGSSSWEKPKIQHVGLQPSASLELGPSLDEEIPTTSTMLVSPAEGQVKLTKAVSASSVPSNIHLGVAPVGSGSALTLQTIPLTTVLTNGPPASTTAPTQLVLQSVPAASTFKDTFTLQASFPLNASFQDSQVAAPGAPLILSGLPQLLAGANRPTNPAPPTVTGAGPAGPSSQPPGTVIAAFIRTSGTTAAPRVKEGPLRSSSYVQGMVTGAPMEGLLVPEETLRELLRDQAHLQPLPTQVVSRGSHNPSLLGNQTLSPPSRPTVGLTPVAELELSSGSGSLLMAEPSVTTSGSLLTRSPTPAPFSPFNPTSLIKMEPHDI
# In short: as §1
# ETV1 = ETV1 (Homo sapiens, UniProt P50549 1-477)
# ETV1, sequence (P50549 whole entry): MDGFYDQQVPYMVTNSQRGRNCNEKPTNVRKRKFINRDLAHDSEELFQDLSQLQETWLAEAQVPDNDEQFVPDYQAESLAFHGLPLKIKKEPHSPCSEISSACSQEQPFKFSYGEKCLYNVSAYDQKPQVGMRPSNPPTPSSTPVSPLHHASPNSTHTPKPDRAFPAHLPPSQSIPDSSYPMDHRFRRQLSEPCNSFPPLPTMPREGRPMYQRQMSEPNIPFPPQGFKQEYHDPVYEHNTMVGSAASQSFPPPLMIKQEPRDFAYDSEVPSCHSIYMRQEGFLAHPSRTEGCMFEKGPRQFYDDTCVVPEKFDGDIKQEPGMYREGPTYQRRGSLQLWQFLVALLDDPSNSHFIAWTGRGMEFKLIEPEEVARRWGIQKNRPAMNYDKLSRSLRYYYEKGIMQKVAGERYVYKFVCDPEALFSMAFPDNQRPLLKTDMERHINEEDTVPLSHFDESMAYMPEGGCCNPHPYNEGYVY
# In short: as §1
# ERF = target: T5, ERF (Homo sapiens, UniProt P50548 1-548)
# T5 sequence: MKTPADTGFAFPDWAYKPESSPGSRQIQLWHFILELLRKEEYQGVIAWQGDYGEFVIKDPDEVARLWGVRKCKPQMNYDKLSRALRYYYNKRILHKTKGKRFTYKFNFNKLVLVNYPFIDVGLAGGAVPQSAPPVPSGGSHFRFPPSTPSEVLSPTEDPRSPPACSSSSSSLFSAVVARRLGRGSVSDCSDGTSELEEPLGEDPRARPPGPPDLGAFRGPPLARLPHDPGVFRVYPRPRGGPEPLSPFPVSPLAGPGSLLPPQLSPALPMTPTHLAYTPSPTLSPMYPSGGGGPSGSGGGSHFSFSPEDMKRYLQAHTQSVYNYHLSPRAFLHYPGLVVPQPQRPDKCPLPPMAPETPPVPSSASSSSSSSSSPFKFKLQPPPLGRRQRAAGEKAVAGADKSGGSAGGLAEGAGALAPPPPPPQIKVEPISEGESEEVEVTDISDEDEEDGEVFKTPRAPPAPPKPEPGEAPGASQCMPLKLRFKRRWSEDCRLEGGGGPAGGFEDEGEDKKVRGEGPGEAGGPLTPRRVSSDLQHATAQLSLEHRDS
# In short: as §1
# ETV3L = target: T6, ETV3L (Homo sapiens, UniProt Q6ZN32 1-361)
# T6 sequence: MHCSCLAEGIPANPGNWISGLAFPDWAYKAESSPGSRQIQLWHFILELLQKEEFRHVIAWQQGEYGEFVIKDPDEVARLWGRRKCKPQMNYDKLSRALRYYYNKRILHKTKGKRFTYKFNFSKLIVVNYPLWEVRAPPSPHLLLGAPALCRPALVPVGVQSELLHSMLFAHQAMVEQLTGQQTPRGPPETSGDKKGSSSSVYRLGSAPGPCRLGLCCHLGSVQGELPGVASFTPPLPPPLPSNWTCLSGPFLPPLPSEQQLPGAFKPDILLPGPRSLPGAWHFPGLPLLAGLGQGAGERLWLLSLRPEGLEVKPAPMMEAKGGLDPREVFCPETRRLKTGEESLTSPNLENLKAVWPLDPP
# In short: as §1
# SPDEF = target: T7, SPDEF (Homo sapiens, UniProt O95238 1-335)
# T7 sequence: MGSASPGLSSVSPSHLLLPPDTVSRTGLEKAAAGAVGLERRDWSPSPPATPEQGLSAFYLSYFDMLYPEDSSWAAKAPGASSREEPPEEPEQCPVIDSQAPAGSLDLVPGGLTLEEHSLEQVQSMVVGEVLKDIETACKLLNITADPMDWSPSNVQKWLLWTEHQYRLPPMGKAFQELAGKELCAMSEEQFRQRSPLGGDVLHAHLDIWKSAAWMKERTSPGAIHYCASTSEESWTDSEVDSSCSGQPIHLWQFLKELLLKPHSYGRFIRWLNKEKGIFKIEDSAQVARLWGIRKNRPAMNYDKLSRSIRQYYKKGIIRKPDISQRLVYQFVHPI
# In short: as §1
# ETV3 = target: T8, ETV3 (Homo sapiens, UniProt P41162-2 1-143)
# T8 sequence: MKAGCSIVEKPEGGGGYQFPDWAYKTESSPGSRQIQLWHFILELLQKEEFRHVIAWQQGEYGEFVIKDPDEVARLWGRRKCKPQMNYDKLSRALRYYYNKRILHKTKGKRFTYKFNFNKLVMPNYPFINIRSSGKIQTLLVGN
# In short: as §1
# ETV6 = ETV6 (Homo sapiens, UniProt P41212 1-452)
# ETV6, sequence (P41212 whole entry): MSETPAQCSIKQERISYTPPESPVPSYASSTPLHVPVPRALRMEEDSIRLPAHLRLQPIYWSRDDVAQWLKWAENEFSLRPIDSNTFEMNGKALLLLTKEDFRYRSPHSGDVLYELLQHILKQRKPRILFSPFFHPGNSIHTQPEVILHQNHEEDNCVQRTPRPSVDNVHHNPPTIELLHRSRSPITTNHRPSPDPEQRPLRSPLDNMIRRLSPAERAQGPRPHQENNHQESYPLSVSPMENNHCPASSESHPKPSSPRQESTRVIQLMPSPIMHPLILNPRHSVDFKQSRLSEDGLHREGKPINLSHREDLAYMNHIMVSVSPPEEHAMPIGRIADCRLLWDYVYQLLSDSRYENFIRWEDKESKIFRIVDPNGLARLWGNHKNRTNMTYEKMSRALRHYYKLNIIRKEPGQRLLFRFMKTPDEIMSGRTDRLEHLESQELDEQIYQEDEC
# In short: as §1
sequence,measurement,setting,value
CACGGA,binding signal,FLI1,"1.03 fold enrichment (6-mer frequency, TF over GST control)"
same,binding signal,ERG,"1.04 fold enrichment (6-mer frequency, TF over GST control)"
same,binding signal,ELF1,"1.04 fold enrichment (6-mer frequency, TF over GST control)"
same,binding signal,EHF,"1.1 fold enrichment (6-mer frequency, TF over GST control)"
same,binding signal,SPIB,"1.05 fold enrichment (6-mer frequency, TF over GST control)"
same,binding signal,ETV5,"1.05 fold enrichment (6-mer frequency, TF over GST control)"
same,binding signal,SPIC,"1.06 fold enrichment (6-mer frequency, TF over GST control)"
same,binding signal,ELF4,"1.03 fold enrichment (6-mer frequency, TF over GST control)"
same,binding signal,ETV1,"1.06 fold enrichment (6-mer frequency, TF over GST control)"
same,binding signal,ERF,"1.01 fold enrichment (6-mer frequency, TF over GST control)"
same,binding signal,ETV3L,"1.04 fold enrichment (6-mer frequency, TF over GST control)"
same,binding signal,SPDEF,"1.25 fold enrichment (6-mer frequency, TF over GST control)"
same,binding signal,ETV3,"1.22 fold enrichment (6-mer frequency, TF over GST control)"
same,binding signal,ETV6,"1.09 fold enrichment (6-mer frequency, TF over GST control)"
